# Laboratory results published in paper PMC7862700, “An all-to-all approach to the identification of sequence-specific readers for epigenetic DNA modifications on cytosine”.
# Key:
# Experiment in all cases: DAPPL (digital affinity profiling via proximity ligation, sequencing); 10 mM Tris-HCl pH 7.5, 50 mM NaCl, 1 mM DTT, 4% glycerol, room temperature, 30 min; GST-TFs on glutathione beads, 16-mer random dsDNA library, 0.1% formaldehyde crosslink after washing; high values mean tight binding
# Conditions in all cases: protein: recombinant; tags: N-terminal GST; dsDNA, one strand shown
# FLI1 = target: T1, FLI1 (Homo sapiens, UniProt Q01543 1-452)
# T1 sequence: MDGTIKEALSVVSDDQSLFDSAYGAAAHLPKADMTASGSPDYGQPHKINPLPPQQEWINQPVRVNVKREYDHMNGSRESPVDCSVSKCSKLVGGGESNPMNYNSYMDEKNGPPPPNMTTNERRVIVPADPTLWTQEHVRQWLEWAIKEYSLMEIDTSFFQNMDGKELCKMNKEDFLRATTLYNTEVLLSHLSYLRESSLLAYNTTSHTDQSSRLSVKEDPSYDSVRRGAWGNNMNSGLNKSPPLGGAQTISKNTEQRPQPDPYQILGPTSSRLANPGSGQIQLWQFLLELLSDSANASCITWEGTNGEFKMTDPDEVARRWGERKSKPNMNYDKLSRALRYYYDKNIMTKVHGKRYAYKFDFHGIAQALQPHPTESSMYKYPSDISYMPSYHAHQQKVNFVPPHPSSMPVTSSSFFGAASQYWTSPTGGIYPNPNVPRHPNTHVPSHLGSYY
# How it was run: (§1)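 Each value of binding signal is a hexamer's read frequency for a factor divided by the same hexamer's frequency in the tag-only sample. Barcoded, bead-captured GST fusions of human transcription factors made in yeast were pooled with that sample and incubated with 200 nmole of a random double-stranded 16-mer DNA library in Tris/NaCl/DTT/glycerol buffer at room temperature for 30 min. Washing, 0.1% formaldehyde crosslinking, proximity ligation, PCR and Illumina NextSeq500 sequencing followed.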
# ERG = target: T2, ERG (Homo sapiens, UniProt P11308 1-479)
# T2 sequence: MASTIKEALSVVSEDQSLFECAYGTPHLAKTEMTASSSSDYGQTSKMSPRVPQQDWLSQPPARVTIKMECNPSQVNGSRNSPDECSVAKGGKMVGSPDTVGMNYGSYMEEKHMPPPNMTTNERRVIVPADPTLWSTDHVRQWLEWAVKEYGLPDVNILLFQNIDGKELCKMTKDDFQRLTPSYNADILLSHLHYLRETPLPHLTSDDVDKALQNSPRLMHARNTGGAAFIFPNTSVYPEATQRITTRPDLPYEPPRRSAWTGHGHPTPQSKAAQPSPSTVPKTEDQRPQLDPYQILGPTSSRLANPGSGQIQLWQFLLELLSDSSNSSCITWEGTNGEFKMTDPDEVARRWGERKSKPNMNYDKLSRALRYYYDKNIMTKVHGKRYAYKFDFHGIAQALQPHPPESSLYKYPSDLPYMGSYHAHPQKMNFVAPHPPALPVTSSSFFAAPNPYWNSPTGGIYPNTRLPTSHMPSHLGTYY
# How it was run: as §1
# ELF1 = ELF1 (Homo sapiens, UniProt P32519 1-619)
# ELF1, sequence (P32519 whole entry): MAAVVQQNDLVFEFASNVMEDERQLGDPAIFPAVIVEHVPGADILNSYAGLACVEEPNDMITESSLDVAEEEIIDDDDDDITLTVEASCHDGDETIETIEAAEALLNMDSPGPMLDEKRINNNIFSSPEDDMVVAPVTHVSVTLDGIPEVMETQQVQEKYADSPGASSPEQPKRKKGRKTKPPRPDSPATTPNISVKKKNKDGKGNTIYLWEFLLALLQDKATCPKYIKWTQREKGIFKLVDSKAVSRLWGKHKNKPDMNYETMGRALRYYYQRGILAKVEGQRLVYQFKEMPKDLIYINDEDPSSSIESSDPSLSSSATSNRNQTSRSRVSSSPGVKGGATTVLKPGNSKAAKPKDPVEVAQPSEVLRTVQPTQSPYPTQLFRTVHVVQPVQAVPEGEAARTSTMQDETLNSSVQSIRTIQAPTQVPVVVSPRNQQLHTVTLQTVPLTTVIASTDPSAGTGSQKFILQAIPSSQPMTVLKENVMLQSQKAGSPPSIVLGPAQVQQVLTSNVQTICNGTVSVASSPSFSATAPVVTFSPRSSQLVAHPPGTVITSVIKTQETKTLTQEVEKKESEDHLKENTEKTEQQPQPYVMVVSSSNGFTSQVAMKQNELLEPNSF
# How it was run: as §1
# EHF = target: T3, EHF (Homo sapiens, UniProt Q9NZC4 1-300)
# T3 sequence: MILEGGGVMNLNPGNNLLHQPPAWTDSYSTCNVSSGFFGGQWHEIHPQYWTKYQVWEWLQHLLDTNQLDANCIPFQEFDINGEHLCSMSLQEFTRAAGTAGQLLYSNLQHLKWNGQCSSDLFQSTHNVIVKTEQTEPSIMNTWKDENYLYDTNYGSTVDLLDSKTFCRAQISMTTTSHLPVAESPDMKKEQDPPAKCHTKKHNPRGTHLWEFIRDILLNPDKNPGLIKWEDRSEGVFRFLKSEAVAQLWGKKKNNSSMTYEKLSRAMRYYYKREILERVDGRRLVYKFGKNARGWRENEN
# How it was run: as §1
# SPI1 = SPI1 (Homo sapiens, UniProt P17947 1-270)
# How it was run: as §1
# SPIB = SPIB (Homo sapiens, UniProt Q01892 1-262)
# SPIB, sequence (Q01892 whole entry): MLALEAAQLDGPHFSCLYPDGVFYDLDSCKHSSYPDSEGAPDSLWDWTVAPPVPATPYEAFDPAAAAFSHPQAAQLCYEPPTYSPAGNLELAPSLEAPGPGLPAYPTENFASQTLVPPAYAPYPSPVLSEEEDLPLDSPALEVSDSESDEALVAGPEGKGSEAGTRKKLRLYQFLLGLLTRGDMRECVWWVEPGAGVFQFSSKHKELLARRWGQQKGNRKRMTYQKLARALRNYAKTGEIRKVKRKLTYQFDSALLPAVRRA
# How it was run: as §1
# GABPA = target: T4, GABPA (Homo sapiens, UniProt Q06546 1-454)
# T4 sequence: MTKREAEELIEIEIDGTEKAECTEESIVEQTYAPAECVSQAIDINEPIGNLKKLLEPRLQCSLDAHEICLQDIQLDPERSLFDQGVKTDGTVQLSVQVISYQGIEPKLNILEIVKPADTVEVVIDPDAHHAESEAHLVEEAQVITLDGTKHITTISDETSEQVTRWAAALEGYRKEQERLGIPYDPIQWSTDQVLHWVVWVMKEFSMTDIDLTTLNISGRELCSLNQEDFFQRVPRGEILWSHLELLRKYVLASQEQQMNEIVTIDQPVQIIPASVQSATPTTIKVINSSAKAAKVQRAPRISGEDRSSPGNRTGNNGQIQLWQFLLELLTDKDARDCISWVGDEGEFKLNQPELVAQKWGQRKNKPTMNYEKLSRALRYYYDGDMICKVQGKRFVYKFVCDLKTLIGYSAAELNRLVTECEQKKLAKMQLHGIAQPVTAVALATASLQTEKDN
# How it was run: as §1
# ELK3 = target: T5, ELK3 (Homo sapiens, UniProt P41970 1-407)
# T5 sequence: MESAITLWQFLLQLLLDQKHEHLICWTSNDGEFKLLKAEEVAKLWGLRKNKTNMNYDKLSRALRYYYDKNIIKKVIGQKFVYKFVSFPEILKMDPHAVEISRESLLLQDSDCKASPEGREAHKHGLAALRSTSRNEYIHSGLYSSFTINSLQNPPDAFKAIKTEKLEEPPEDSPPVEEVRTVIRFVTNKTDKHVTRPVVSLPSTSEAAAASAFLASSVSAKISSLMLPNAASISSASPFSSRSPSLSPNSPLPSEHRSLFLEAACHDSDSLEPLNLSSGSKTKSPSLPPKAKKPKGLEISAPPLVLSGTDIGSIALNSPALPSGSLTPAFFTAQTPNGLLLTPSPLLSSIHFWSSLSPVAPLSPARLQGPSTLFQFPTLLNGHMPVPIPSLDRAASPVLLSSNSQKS
# How it was run: as §1
# ELK1 = target: T6, ELK1 (Homo sapiens, UniProt P19419 1-428)
# T6 sequence: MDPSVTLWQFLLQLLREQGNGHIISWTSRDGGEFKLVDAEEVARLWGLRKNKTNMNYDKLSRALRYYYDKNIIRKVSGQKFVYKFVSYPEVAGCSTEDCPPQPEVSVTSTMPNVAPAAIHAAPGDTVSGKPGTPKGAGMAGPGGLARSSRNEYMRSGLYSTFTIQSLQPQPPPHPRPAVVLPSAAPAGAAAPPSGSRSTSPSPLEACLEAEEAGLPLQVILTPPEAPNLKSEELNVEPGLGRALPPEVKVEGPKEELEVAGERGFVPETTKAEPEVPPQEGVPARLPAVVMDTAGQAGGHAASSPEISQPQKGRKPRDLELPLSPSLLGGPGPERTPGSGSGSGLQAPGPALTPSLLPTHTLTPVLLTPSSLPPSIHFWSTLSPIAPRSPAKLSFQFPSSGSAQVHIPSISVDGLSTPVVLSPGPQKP
# How it was run: as §1
Sequence,binding signal (FLI1),binding signal (ERG),binding signal (ELF1),binding signal (EHF),binding signal (SPI1),binding signal (SPIB),binding signal (GABPA),binding signal (ELK3),binding signal (ELK1)
GAAAGA,"1.01 fold enrichment (6-mer frequency, TF over GST control)","1.02 fold enrichment (6-mer frequency, TF over GST control)","1.08 fold enrichment (6-mer frequency, TF over GST control)","1.01 fold enrichment (6-mer frequency, TF over GST control)","1.14 fold enrichment (6-mer frequency, TF over GST control)","1.02 fold enrichment (6-mer frequency, TF over GST control)",,,
AAGGCT,"1.03 fold enrichment (6-mer frequency, TF over GST control)",,"1.1 fold enrichment (6-mer frequency, TF over GST control)","1.02 fold enrichment (6-mer frequency, TF over GST control)",,"1.01 fold enrichment (6-mer frequency, TF over GST control)","1.12 fold enrichment (6-mer frequency, TF over GST control)","1.1 fold enrichment (6-mer frequency, TF over GST control)",
ACGATC,"1.05 fold enrichment (6-mer frequency, TF over GST control)","1.03 fold enrichment (6-mer frequency, TF over GST control)","1.09 fold enrichment (6-mer frequency, TF over GST control)",,,"1.08 fold enrichment (6-mer frequency, TF over GST control)","1.17 fold enrichment (6-mer frequency, TF over GST control)","1.1 fold enrichment (6-mer frequency, TF over GST control)",
TGCTGT,"1.03 fold enrichment (6-mer frequency, TF over GST control)",,"1.09 fold enrichment (6-mer frequency, TF over GST control)","1.13 fold enrichment (6-mer frequency, TF over GST control)",,"1 fold enrichment (6-mer frequency, TF over GST control)",,,"1 fold enrichment (6-mer frequency, TF over GST control)"
TATTAG,"1.05 fold enrichment (6-mer frequency, TF over GST control)","1.07 fold enrichment (6-mer frequency, TF over GST control)",,"1.02 fold enrichment (6-mer frequency, TF over GST control)","1.09 fold enrichment (6-mer frequency, TF over GST control)",,,"1.18 fold enrichment (6-mer frequency, TF over GST control)","1.03 fold enrichment (6-mer frequency, TF over GST control)"
ATCGTT,"1.08 fold enrichment (6-mer frequency, TF over GST control)","1.02 fold enrichment (6-mer frequency, TF over GST control)",,,,,"1.01 fold enrichment (6-mer frequency, TF over GST control)",,
TGAAAA,"1.06 fold enrichment (6-mer frequency, TF over GST control)",,"1.04 fold enrichment (6-mer frequency, TF over GST control)","1.08 fold enrichment (6-mer frequency, TF over GST control)","1.23 fold enrichment (6-mer frequency, TF over GST control)",,,,"1.03 fold enrichment (6-mer frequency, TF over GST control)"
TACTGG,"1.08 fold enrichment (6-mer frequency, TF over GST control)","1.13 fold enrichment (6-mer frequency, TF over GST control)","1.13 fold enrichment (6-mer frequency, TF over GST control)",,"1.08 fold enrichment (6-mer frequency, TF over GST control)","1.05 fold enrichment (6-mer frequency, TF over GST control)","1.19 fold enrichment (6-mer frequency, TF over GST control)","1.07 fold enrichment (6-mer frequency, TF over GST control)",
CTCGGT,"1.12 fold enrichment (6-mer frequency, TF over GST control)","1.04 fold enrichment (6-mer frequency, TF over GST control)","1.17 fold enrichment (6-mer frequency, TF over GST control)","1.07 fold enrichment (6-mer frequency, TF over GST control)","1.1 fold enrichment (6-mer frequency, TF over GST control)","1.21 fold enrichment (6-mer frequency, TF over GST control)","1.09 fold enrichment (6-mer frequency, TF over GST control)",,
GTTCCA,"1.12 fold enrichment (6-mer frequency, TF over GST control)","1.01 fold enrichment (6-mer frequency, TF over GST control)","1.11 fold enrichment (6-mer frequency, TF over GST control)","1 fold enrichment (6-mer frequency, TF over GST control)","1.03 fold enrichment (6-mer frequency, TF over GST control)","1.1 fold enrichment (6-mer frequency, TF over GST control)","1.03 fold enrichment (6-mer frequency, TF over GST control)","1.08 fold enrichment (6-mer frequency, TF over GST control)",
